Assay outcomes: PubChem, several laboratories
PolyA inh: yeast polyadenylation inhibition. S. cerevisiae SKY197-pL101 polyadenylation reporter, beta-gal luminescence; efflux-impaired pdr1/pdr3 knockout yeast; score 100 = 6 SD above DMSO. activity score, % at 12 µM. 300,000 compounds, 0.02% hits. AID 1875;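 active = lowest replicate activity score at least 50, where 100 means six control SD above control mean; inconclusive = lowest score under 50 but half or more replicates reach 50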;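 also: yeast exposed to compound for 9 h at 30 °C; higher score means more reporter readthrough which indicates perturbed polyadenylation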
PfM18AAP inh: PfM18AAP enzyme inhibition; recombinant PfM18AAP, H-Glu-NHMec fluorogenic cleavage; inhibition, % at 7.35 µM; 290,000 compounds, 1.2% hits;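 active = inhibition above the campaign mean inhibition over all tested compounds plus 3 SD, cut at about 28% in these data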
ALR inh: human ALR oxidase inhibition via reduced H2O2 | P55789 | purified ALR, DTT oxidation, H2O2 HRP-luminol luminescence | inhibition, % (test concentration not listed) | 290,000 compounds, 3.8% hits | AID 485317;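 active = mean replicate inhibition above about 79%, with every replicate also reaching it, limit read from the data; inconclusive = only one of the two criteria met; inactive = mean below limit and not every replicate reaching it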
CaV13 ICDI inh: Disruptors of the CACNA1D IQ motif to Ca2+-dependent inactivation inhibitor domain association, primary screening, Förster resonance energy transfer in intact living …; HEK cells, CFP/YFP FRET ICDI-IQ, plate reader, 10 min; percent FRET-ratio fall versus neutral wells; inhibition, % at 12.3 µM; 340,000 compounds, 0.098% hits; AID 743397;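 active = mean replicate inhibition of at least 30% and at least 1% of replicates passing that level; inconclusive = only one of the two criteria is met; inactive = neither criterion is met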
IDE cell inh: cellular human IDE inhibition. HEK cells, FAbetaB cleavage, fluorescence polarization. inhibition, % at 5.59 µM. 320,000 compounds, 0.41% hits. AID 434962. P14735;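 active = percent inhibition above the average of all tested compounds plus 3 SD, set per screening campaign, cut at about 16% in these data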;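 also: IDE supplied by intact live HEK cells; FP after avidin binding of uncleaved biotin substrate so inhibition keeps polarization high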
Target sequence (P14735 whole entry, looked up): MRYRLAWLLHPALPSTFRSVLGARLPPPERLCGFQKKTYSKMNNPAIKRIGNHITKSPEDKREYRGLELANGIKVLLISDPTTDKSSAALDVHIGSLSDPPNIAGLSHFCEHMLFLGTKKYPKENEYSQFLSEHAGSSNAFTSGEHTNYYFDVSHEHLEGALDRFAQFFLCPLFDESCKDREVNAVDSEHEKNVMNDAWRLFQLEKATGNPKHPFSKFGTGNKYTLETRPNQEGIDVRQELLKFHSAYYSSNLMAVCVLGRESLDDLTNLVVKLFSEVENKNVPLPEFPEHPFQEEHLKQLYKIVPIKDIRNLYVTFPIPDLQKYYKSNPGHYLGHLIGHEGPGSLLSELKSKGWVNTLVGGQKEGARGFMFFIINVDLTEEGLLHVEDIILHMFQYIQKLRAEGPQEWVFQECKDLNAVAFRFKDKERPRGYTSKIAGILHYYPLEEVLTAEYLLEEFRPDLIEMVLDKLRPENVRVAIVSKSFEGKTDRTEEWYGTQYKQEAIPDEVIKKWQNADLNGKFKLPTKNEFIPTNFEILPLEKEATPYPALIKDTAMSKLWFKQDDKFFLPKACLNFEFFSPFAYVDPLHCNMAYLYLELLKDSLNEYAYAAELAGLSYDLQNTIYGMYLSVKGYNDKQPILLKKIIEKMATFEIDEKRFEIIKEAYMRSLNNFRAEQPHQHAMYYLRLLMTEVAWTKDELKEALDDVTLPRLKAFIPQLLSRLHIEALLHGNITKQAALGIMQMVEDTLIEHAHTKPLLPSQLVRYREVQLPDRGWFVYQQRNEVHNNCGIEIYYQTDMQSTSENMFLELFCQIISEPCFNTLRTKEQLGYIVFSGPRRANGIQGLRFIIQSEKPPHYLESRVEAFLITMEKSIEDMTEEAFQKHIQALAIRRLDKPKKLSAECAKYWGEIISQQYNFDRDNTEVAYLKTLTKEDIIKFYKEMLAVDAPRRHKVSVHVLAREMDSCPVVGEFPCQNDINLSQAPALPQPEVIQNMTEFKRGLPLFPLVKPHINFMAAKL
IDE cell activ: boosts human insulin-degrading enzyme activity in HEK cells; P14735; FAbeta-B cleavage, fluorescence polarization; 0% vehicle, 100% cell-free pure enzyme wells; activation, % at 5.96 µM; 340,000 compounds, 0.073% hits; AID 493087;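 active = activation above the mean of all tested compounds plus 3 SD, set per screening campaign, cut at about 17% in these data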
Of the large screens only hits and unclear results are named; the others gave an inactive call. Only some compounds are listed: those with a hit (about 4.1% of all), similar ones and a draw of the others.

CCCCn1c(-c2ccco2)n[nH]c1=S	ALR inh 97.6
O=C(c1cc(-c2ccc(Cl)cc2)on1)N1CCCCCC1	none
Cc1cc(NC(=O)CC2CCCC2)ccc1Br	none
Cc1ccc(-n2c(N)c(C(=O)NCc3ccco3)sc2=S)cc1	none
COc1ccc2c(Cl)c(C(=O)N/N=C/c3ccc4c(c3)OCO4)sc2c1	none
COc1ccc(NC2CCCN(C(=O)CCN3CCCC3=O)C2)cc1 (stereo unspecified)	ALR inh 98
COc1ccccc1-n1cnc2cc(NCc3ccccc3O)ccc21	ALR inh 97.8
Clc1ccc(C2=CC(c3ccco3)n3ncnc3N2)cc1 (stereo unspecified)	none
COc1ccc(NS(=O)(=O)c2cccc(NC(=O)NCCCl)c2)cc1	none
O=C(O)c1ccc(N/N=C/c2cn(Cc3ccc(F)cc3)c3ccccc23)cc1	ALR inh 99
COc1cc2c(cc1O)CC[C@@H]1[C@@H]2CC[C@]2(C)[C@@H](O)CC[C@@H]12	ALR inh 99 (no result: CaV13 ICDI inh)
O=C(O/N=C1\CCS(=O)(=O)c2sccc21)C1CC1	none (no result: ALR inh)
CCOC(=O)C(C(=O)OCC)N(C#N)c1nc(N(C)C)nc(N(C)C)n1	none (no result: ALR inh)
CCCCC(NC(=O)Cc1c(C)c2cc3c(C)c(C)oc3c(C)c2oc1=O)C(=O)O (stereo unspecified)	ALR inh 96.8
S=C(N/N=C/c1ccc(Br)cc1)N1CCCCC1	none
O=C(NCCCN1CCOCC1)C(=O)N/N=C/c1ccccc1	none (no result: ALR inh)
N#C/C(=N/Nc1ccc([N+](=O)[O-])cc1)C(=N)N1CCCCC1	none (no result: ALR inh, IDE cell inh)
NC(=O)N/N=C/c1c(O)ccc2oc3c(c12)CCCC3	none (no result: ALR inh)
CC(C)COP(=O)(CNC(=O)CN1C(=O)c2ccccc2S1(=O)=O)OCC(C)C	none
CCN(C(=O)C1CC1)C1CCS(=O)(=O)C1 (stereo unspecified)	none (no result: PfM18AAP inh)
COc1ccc(OC)c(/C=N/NC(=O)C(O)c2ccccc2)c1 (stereo unspecified)	PolyA inh inconclusive
CCNC(=O)CCS(=O)(=O)c1ccc2ccccc2c1	ALR inh 99
Cc1ccccc1OCC(=O)N(Cc1cccs1)C1CCS(=O)(=O)C1 (stereo unspecified)	ALR inh 97
COc1cc(/C=N/Nc2ccc(Cl)c(C(=O)O)c2)ccc1OC(=O)c1ccc(F)cc1	none
COc1ccc(NC2CCCN(C(=O)CSc3ccncc3)C2)cc1 (stereo unspecified)	ALR inh 99
O=C1c2cccc3c([N+](=O)[O-])ccc(c23)C(=O)N1c1ccc(Cl)cn1	none
Cc1ccc(S(=O)(=O)C[C@@H]2OC3CCCCC3N2S(=O)(=O)c2ccc(C)cc2)cc1 (stereo partly specified)	none (no result: PolyA inh, PfM18AAP inh, ALR inh, IDE cell inh, IDE cell activ)
CCCCOC(=O)Nc1ccc(S(=O)(=O)Nc2ncccn2)cc1	none (no result: IDE cell activ)
O=C1CCN2C=Nc3cccc4ccc1c2c34	IDE cell activ 41
Cc1ccc(NCCNc2ccc(C)cc2)cc1	ALR inh 99
CC(C)CCOC(=O)/C(=C/c1ccco1)NC(=O)/C=C/c1ccccc1	ALR inh 90.3
Cc1cccc(OCc2nnc(SCC(=O)Nc3ncc(C)s3)o2)c1	PfM18AAP inh 31.4
CCCc1[nH]nc2c1C(c1ccc(O)c(OC)c1)C(C#N)=C(N)O2 (stereo unspecified)	ALR inh 99 (no result: CaV13 ICDI inh)
CN(C)C(=O)CSc1nc(-c2cccs2)c(-c2cccs2)[nH]1	ALR inh 98.8
Cc1nc2ccc(Cl)cn2c1[N+](=O)[O-]	none (no result: PolyA inh, PfM18AAP inh, ALR inh, IDE cell inh, IDE cell activ)
Cc1ccc2nc(NC(=O)CSc3nc(=O)n(CCN(C)C)c4c3CCCC4)sc2c1	ALR inh 98 (no result: PfM18AAP inh)
O=C(/C=C/c1ccco1)NC(=S)Nc1cccc(C(=O)O)c1	ALR inh 96
CCn1c(N)c(C(=O)NCC2CCCO2)sc1=S (stereo unspecified)	ALR inh 99
Cn1ccnc1SCC(=O)Nc1ccc2c(c1)OCO2	ALR inh 90
